Screens (PubChem)
The list is not random: actives were taken first. Their share in the collection is about 3.1%.
p53null 32C tox = kills p53 null cells at the permissive temperature | Potency, µM (titrated, usually from 46.1 µM), actives largely listed as cytotoxic | H1299-neo p53 null cells, ATP luminescence, 24 h, 32C | AID 903 | actives 0.62% (n = 55,000); note: nearly all actives have a fitted effect of over 55% in size
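H1299-neo (p53 null) cells, 600/well, treated 24 h at 32C with compound up to 46 uM; ATPlite luminescence viability, normalized to DMSO and 100 uM tamoxifen; AC50 by Hill fit.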
OvCa metastasis = blocks SKOV3ip1 adhesion and invasion in omental model; Potency, µM (top dose mostly 45.8 µM), usual class: inhibitors; SKOV3ip1-GFP adhesion/invasion on 3D omental model, fluorescence; actives 0.1% (n = 46,000); note: nearly all actives have a fitted effect of over 65% in size
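qHTS, 4-pt dose (0.36-46 umol/L); SKOV3ip1-GFP, 1,200 cells/well, no FBS; primary omental fibroblast/mesothelial co-culture 48 h pre-grown; 2 h RT + 16 h 37 C; PBS wash, 4% PFA; GFP count 488/509 nm.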
pS6 MEF inh = reduces mTORC1 signaling in Tsc2 and p53 null MEF cells. Tsc2-/- p53-/- MEF, phospho-rpS6 immunofluorescence/PI, 24 h. Potency, µM (doses to about 38.3 µM), most hits filed as inhibitors. actives 0.78% (n = 44,000). AID 493208; note: nearly all actives have a fitted effect of over 50% in size
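Read-out: phospho-S6 Alexa-488 intensity over PI intensity per well, scored as % active cells using thresholds from rapamycin (7.5 nM) and DMSO controls. Tsc2-/-, p53-/- MEFs exposed to compound for 24 h; PI cell count recorded as viability.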
PMP22 txn prim = PMP22 gene transcription modulation; S16 Pmp22-F2sN Schwann cells, FLuc/NLuc coincidence luminescence, 24 h; Potency, µM (highest dose often 57.5 µM), usual class: inhibitors; actives 2% (n = 43,000); active = clear falling dose curves in both reporters; inconclusive = both reporters move, but less clearly or upward; inactive = either reporter flat; the % is the NLuc reporter signal
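Luminescent read-out of sequential FLuc and NLuc signals from a reporter embedded in the Pmp22 3' UTR of S16 Schwann cells, taken after 24 h compound exposure at 37C; compounds reducing both signals score as inhibitors of expression.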
S16 viability = cytotoxicity in S16 Pmp22-F2sN Schwann cells. S16 Pmp22-F2sN Schwann cells viability, CellTiter-Glo, 24 h. Potency, µM (top dose mostly 57.5 µM), actives largely listed as cytotoxic. actives 0.48% (n = 43,000). AID 1508642; note: nearly all actives have a fitted effect of over 65% in size
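Used to flag compounds lowering reporter output through toxicity, this quantitative HTS measures ATP-based CellTiter-Glo luminescence in S16 Pmp22-F2sN Schwann cells after 24 h compound exposure at 37C.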
p53null 39C tox = selectivity test: cytotoxicity in p53 null cells, nonpermissive temperature; H1299 p53-null (neo) cells, 39C, ATPlite viability, 24 h; Potency, µM (titrated, usually from 46.1 µM), hits mostly cytotoxic; actives 0.97% (n = 55,000); note: nearly all actives have a fitted effect of over 50% in size
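Cells seeded at 600/well, 37C overnight. Compound added (up to 46 uM), plates shifted to 39C for 24 hr. ATPlite added, luminescence read after 20 min at room temperature.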
A number is an active result. Unless noted, calls come from the whole dose curve; as a rule, active = well fitted curve in the direction sought with a large enough effect; inconclusive = small, poorly fitted or top-dose-only effect, or another doubt; inactive = no such curve, though single readings can be large; an effect the other way counts as inactive or inconclusive.

Cc1ccc(NC2=CC(=O)C(=O)c3ccccc32)cc1 was read as p53null 32C tox 4µM and p53null 39C tox 3.5µM.
For CCOC(=O)[C@H]1O[C@H]1C(=O)N[C@@H](CC(C)C)C(=O)NCCC(C)C the results were OvCa metastasis inactive.
`O=S(=O)(NCC(c1cccs1)S(=O)(=O)c1ccccc1)c1ccc(F)cc1` (stereo unspecified) gave p53null 32C tox inactive, OvCa metastasis inactive, pS6 MEF inh inactive, PMP22 txn prim inconclusive, S16 viability 20µM and p53null 39C tox inactive.
For CCc1cccc(NC(=O)c2ccc3c(=O)n4nc(Nc5ccccc5OC)sc4nc3c2)c1 the results were p53null 32C tox inactive, OvCa metastasis inactive, pS6 MEF inh inactive, PMP22 txn prim 4.47µM, S16 viability inconclusive and p53null 39C tox inconclusive.
`Cc1ccc(-n2ncc(C(=O)NCCN3CCCC3)c2C2CCN(C(=O)OC(C)(C)C)CC2)cc1` gave p53null 32C tox inactive, OvCa metastasis inactive, pS6 MEF inh inactive, PMP22 txn prim inconclusive, S16 viability inactive and p53null 39C tox inactive.
Screening O=C(Nc1ccc2oc(-c3ccc(Br)cc3)nc2c1)c1cc2ccccc2o1 returned p53null 32C tox inactive, OvCa metastasis inactive, pS6 MEF inh inactive, PMP22 txn prim inactive, S16 viability inactive and p53null 39C tox inactive.
For CC(O)=C(C#N)C(=O)Nc1ccc(C(F)(F)F)cc1 the results were OvCa metastasis inactive.
For C=Cc1ccc(Cn2c(C(=O)O)c(CNCc3ccc(F)cc3)c3ccc(C)cc32)cc1 the results were p53null 32C tox inactive, OvCa metastasis inconclusive, pS6 MEF inh inactive, PMP22 txn prim inconclusive, S16 viability 28µM and p53null 39C tox inconclusive.
Screening CCOC(=O)c1ccc(NC(=O)Nc2ccc3c(c2)OCCO3)cc1 returned p53null 32C tox inactive and p53null 39C tox inactive.
`CC(C)(C)OC(=O)N1CCC(c2c(C(=O)NCCN3CCC(Cc4ccccc4)CC3)cnn2-c2cccc(Cl)c2)CC1` gave p53null 32C tox inactive, OvCa metastasis inconclusive, pS6 MEF inh 15µM, PMP22 txn prim inconclusive, S16 viability 25µM and p53null 39C tox inactive.
`CCOc1ccc(-c2cc(C(=O)N3CCN(c4ccc(C)cc4)C(C)C3)c3ccccc3n2)cc1` (stereo unspecified) gave p53null 32C tox 13µM, OvCa metastasis inactive, pS6 MEF inh inactive, PMP22 txn prim inactive, S16 viability inactive and p53null 39C tox inconclusive.
`O=S(=O)(Nc1cccc(-c2ccc(N3CCCCC3)nn2)c1)c1cccc(F)c1` gave p53null 32C tox inconclusive, OvCa metastasis inactive, pS6 MEF inh inactive and p53null 39C tox 10µM.
For CN(C)C1CCN(C(=O)c2ccc(NC(=O)Nc3nc(N4CCOCC4)nc(N4CCOCC4)n3)cc2)CC1 the results were OvCa metastasis inactive.
Screening COc1cccc(CNC(=O)c2cccc(NC(=O)c3nsc4ccccc34)c2)c1 returned p53null 32C tox inactive, OvCa metastasis inactive, pS6 MEF inh inactive, PMP22 txn prim inactive, S16 viability inconclusive and p53null 39C tox inactive.
Cc1ccc(-n2ncc3c(Nc4ccc(Oc5ccccc5)cc4)ncnc32)c(C)c1 was read as p53null 32C tox inactive, OvCa metastasis inactive, pS6 MEF inh inactive, PMP22 txn prim inconclusive, S16 viability inactive and p53null 39C tox inactive.
`COC(=O)c1cc(C)nc2c1c(=O)nc(SCc1c(C)cc(C)cc1C)n2C1CC1` gave p53null 32C tox inactive, OvCa metastasis inactive, pS6 MEF inh inactive, PMP22 txn prim inconclusive, S16 viability inconclusive and p53null 39C tox 13µM.
